Compound activity as filed in PubChem BioAssay.
MEX-5 binding – MEX-5 zinc finger RNA-binding disruptors – biochemical, C. elegans, fluorescence polarization, MLPCN library, primary screen; Zinc finger protein mex-5 (Caenorhabditis elegans), Q9XUB2; MEX-5/FITC-TCR2 RNA binding; active compounds read low; activity score (negative = inhibition of binding), % at 10 µM; actives 0.38% (n = 300,000);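 active = inhibition past about -25% in most replicates, and total fluorescence under double the plate's negative control median, limit read from the data; inconclusive = replicates evenly split on the limit, or fluorescence at least double controls; inactive = too little inhibition in most replicates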;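 note: 0% = DMSO and -100% = 5 µM competing unlabeled TCR2 RNA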
Target sequence (Q9XUB2 whole entry, looked up): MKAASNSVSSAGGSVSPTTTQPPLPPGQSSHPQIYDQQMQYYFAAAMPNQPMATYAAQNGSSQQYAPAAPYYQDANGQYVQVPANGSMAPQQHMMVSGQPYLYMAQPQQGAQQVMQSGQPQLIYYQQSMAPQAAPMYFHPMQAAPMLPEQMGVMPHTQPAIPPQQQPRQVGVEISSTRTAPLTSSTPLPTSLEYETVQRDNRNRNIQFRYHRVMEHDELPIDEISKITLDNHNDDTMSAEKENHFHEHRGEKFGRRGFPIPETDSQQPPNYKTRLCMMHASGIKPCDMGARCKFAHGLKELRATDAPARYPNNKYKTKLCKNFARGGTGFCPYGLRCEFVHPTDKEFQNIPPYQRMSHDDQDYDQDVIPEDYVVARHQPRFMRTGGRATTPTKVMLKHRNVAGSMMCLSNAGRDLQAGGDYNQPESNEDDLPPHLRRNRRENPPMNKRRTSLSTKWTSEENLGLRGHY
MCL1-BIM inh – inhibitors of MCL1 binding to BIM-BH3, primary screen, biochemical, fluorescence polarization | Induced myeloid leukemia cell differentiation protein Mcl-1 (Homo sapiens), Q07820 | GST-MCL1 / FITC-Bim-BH3 fluorescence polarization | inhibition, % at 10.9 µM | actives 0.68% (n = 320,000);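 active = inhibition above the mean inhibition of all tested compounds plus 3 SD, set per campaign, cut at about 40% in these data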;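 note: 0% = DMSO wells and 100% = unlabeled Bim-BH3 peptide control; higher means more loss of mP so more displacement of Bim peptide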
GLD-1 RNA inh – GLD-1/TGE RNA complex disruptors, primary screen, biochemical, fluorescence polarization; Female germline-specific tumor suppressor gld-1 (Caenorhabditis elegans), Q17339; purified GLD-1 + fluorescein TGE RNA; inhibition, % at 5.96 µM; actives 0.44% (n = 320,000); AID 2280, 2010;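 active = percent inhibition above a per-plate cutoff, the plate mean of test compounds plus 3 SD, cut at about 30% in these data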;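 note: 0% = DMSO wells with GLD-1 and probe and 100% = wells lacking GLD-1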
EBV gp42 inh – Epstein-Barr virus gp42 inhibitors, primary screen, biochemical, uHTS, fluorescence polarization | Glycoprotein 42 (Epstein-Barr virus (strain AG876)), Q1HVG2 | Fluorescence polarization binding assay, mP read-out | inhibition, % (tested at 21.74 µM) | actives 0.42% (n = 220,000) | AID 1085, 2008; in the data active = inhibition above about 50%
Target sequence (Q1HVG2 whole entry, looked up): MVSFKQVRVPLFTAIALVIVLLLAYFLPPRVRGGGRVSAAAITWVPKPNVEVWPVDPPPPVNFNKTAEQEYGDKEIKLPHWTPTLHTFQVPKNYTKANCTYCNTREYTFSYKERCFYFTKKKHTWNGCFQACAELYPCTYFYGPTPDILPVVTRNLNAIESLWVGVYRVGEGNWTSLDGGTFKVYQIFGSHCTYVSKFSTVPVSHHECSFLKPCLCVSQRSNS
BCLXL inh – inhibitors of human Bcl-xL, primary screen, biochemical, fluorescence polarization, HTS. GST-Bcl-xL / FITC-Bim BH3 peptide fluorescence polarization. AID 2129, 2009. actives 0.7% (n = 320,000). inhibition, % at 10.9 µM;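 active = inhibition above the mean of all tested compounds plus 3 SD, cutoff set per campaign, cut at about 30% in these data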;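 note: 0% = DMSO wells and 100% = unlabeled Bim-BH3 peptide competitor; inhibitors lower millipolarization by displacing the labeled peptide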
E coli Lon inh – inhibitors of E. coli Lon protease, primary screen, biochemical, fluorescence polarization | purified E. coli Lon protease | inhibition, % at 7.94 µM | actives 0.42% (n = 360,000) | AID 602123, 2011; in the data active = inhibition above about 13%, passing the limit was not always enough;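 note: 0% = enzyme with probe and DMSO and 100% = no enzyme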
Bcl-xL conf – Bcl-xL inhibitors blocking Bim BH3 binding, confirmation, counter-screen for MCL1 inhibitor project, biochemical, fluorescence polarization | inhibition, % at 10.9 µM | AID 2166, 2009 | actives 54% (n = 1,700) | GST-Bcl-xL / FITC-Bim BH3 peptide FP binding | shares compounds with MCL1-BIM inh;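 active = inhibition above a cutoff equal to the mean inhibition of all tested compounds plus 3 SD, cut at about 30% in these data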;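 note: 0% = DMSO wells and 100% = unlabeled Bim BH3 control peptide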
MCL1 BIM confirm – inhibitors of MCL1 binding to BIM-BH3, confirmation, biochemical, fluorescence polarization, triplicate; shares compounds with MCL1-BIM inh; AID 2168, 2009; actives 61% (n = 1,700); inhibition, % at 10.9 µM; GST-MCL1 / FITC-Bim-BH3 fluorescence polarization;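 active = inhibition above the average of all tested compounds plus 3 SD, cut at about 40% in these data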;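 note: 0% = DMSO wells and 100% = unlabeled Bim-BH3 control peptide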
Numbers without * were called inactive; ? = inconclusive; / = no result shown; + = active, no number. In the library only some 1.5% were active in any assay of this set; here they are far more common.

SMILES	MEX-5 binding	MCL1-BIM inh	GLD-1 RNA inh	EBV gp42 inh	BCLXL inh	E coli Lon inh	Bcl-xL conf	MCL1 BIM confirm
O=[N+]([O-])c1ccc(NCc2ccccc2)c2nonc12	-35.7*	174.9*	198.2*	-61.7	147.3*	/	167.1*	196.5*
N/C(=N\N=C/c1ccc(-c2ccc(O)c(C(=O)O)c2)o1)N[N+](=O)[O-]	-29.4*	79.5*	-4.7	31.9	23.3	4.2	29.4	81.5*
O=c1[nH]c(=S)n(-c2ccc(Br)cc2)c(O)c1C=Nc1ccc(N2CCOCC2)cc1	-2.3	+	-18.8	85.7*	170.1*	-48.4	+	+
O=P1(NCCCl)OCCC(OO)N1CCCl (stereo not given)	/	/	/	/	/	2.6	/	/
CN1CCc2cc(O)cc3c2[C@H]1Cc1ccc(O)c(O)c1-3	-84.6*	48.1*	5.0	/	28.5	-6.1	53.7*	54.1*
CC1=CC(=O)OC2CC3OC4C[C@@H](C)C5OC6CC7O[C@]8(C)C/C=C\C9OC%10CC%11OC(CC(C)C%12OCCO%12)CC(O)[C@]%11(C)OC%10CC9OC8C[C@]7(C)O[C@]6(C)CCC5OC4C[C@]3(C)OC12 (stereo not given in full)	/	/	2.3	/	/	-4.0	/	/
CCOc1ccc(NC(=O)c2c(O)[nH]c(=O)[nH]c2=O)cc1	-1.7	3.2	11.8	/	5.3	0.4	/	/
O=C1NC(=O)N(c2ccccc2)C(=O)/C1=C/C=C/c1ccco1	0.2	-2.9	12.1	-177.6	14.2	-68.3	/	/
O=C(O)Cn1cc(C=C2C(=O)NC(=O)NC2=O)c2ccccc21	3.4	11.4	-3.1	/	5.8	-15.7	/	/
N#CC(C#N)=Cc1ccc(-c2ccccc2F)o1	/	99.7*	11.7	101.3*	61.8*	-13.0	123.3*	150.1*
O=C(C[N+]12CCN(CC1)CC2)NCCc1ccc(Cl)cc1Cl	1.4	4.0	4.2	-24.9	4.8	4.1	/	/
Cc1ccc(OCCn2cccc2/C=C2/C(=O)NC(=O)N(Cc3ccco3)C2=O)cc1	-3.7	-0.1	-5.1	-22.9	-4.6	-85.4	/	/
CC(C)(O)[C@H]1O[C@H]2CC[C@@]3(C)[C@@](O)(CC[C@H]4Cc5c([nH]c6ccccc56)[C@@]43C)C2=CC1=O	-27.7*	100.1*	74.2*	53.5*	82.6*	/	59.8*	76.1*
Cc1cccc(N2C(=O)NC(=O)/C(=C\C=C\c3ccco3)C2=O)c1	-3.8	-24.4	6.0	-177.2	1.6	-81.4	/	/
CN(C)C1C(=O)C(C(N)=O)=C(O)C2(O)C(=O)C3=C(O)c4c(O)cccc4C(C)(O)C3CC12 (stereo not given)	?	62.1*	8.9	/	30.3*	7.3	14.2	20.2
Cc1ccccc1NC(=O)Cc1nc(COC(=O)Cc2ccccc2)cs1	/	+	136.7*	/	151.6*	-6.6	11.8	6.2
CC(C)C(C)(NC(=O)c1cccn(Cc2ccc3c(c2)OC(F)(F)O3)c1=O)C(N)=O (stereo not given)	0.0	7.4	2.1	-4.6	6.1	0.0	/	/
CCC(C)c1ccc(N2C(=O)NC(=O)/C(=C/c3cccn3CCOc3ccc(C)cc3)C2=O)cc1 (stereo not given)	-15.9	112.5*	-14.8	8.1	80.4*	-13.0	42.4*	52.5*
C[C@@H]1CN([C@@H](C)CO)C(=O)CCCn2nncc2CO[C@H]1CN(C)C(=O)Oc1ccccc1	/	/	/	/	/	0.6	/	/
CCN(CC)c1ccc(/C=C2/C(=O)NC(=O)N(CC3CCCO3)C2=O)cc1 (stereo not given)	-3.8	50.3*	29.6	-158.4	52.3*	2.9	15.8	-24.1
O=[N+]([O-])c1ccc(NCc2ccc(Cl)cc2)c2ccncc12	-0.1	0.8	1.0	/	5.6	-5.2	/	/
CN(C)[C@@H]1C(=O)C(C(N)=O)=C(O)[C@@]2(O)C(=O)C3=C(O)c4c(O)cccc4[C@@](C)(O)C3[C@H](O)C12 (stereo not given in full)	-11.3	+	76.5*	/	153.0*	70.6	37.5*	86.9*
Cc1ccccc1N1C(=O)/C(=C/c2ccco2)C(=O)NC1=S	-2.0	97.7*	6.5	/	96.8*	/	97.0*	98.9*
COC(=O)C1=C(c2ccc(F)cc2F)C[C@@H]2CC[C@H]1N2C(=O)NCCOc1ccccc1	/	119.1*	12.6	/	10.9	11.9	5.8	0.0
O=C1NC(=O)C(=C/C=C/c2coc3ccc(Br)cc3c2=O)C(=O)N1	-1.5	74.0*	10.8	-14.0	85.6*	/	91.8*	111.0*
SMILES	MEX-5 binding	MCL1-BIM inh	GLD-1 RNA inh	EBV gp42 inh	BCLXL inh	E coli Lon inh	Bcl-xL conf	MCL1 BIM confirm
CCCCOC1OCN(C2CCCCC2)CC1(C)C (stereo not given)	/	/	/	/	/	-22.1	/	/
COC1CCC(OC2CC(C3(C)CCC4(CC(O)C(C)C(C(C)/C=C(\C)C(=O)C(C)CC(C)C(=O)O)O4)O3)OC3(OC(C4OC(O)(CO)C(C)CC4C)CC3C)C2C)OC1C (stereo not given)	/	/	/	/	/	-7.9	/	/
CCN(CC)C(=O)c1ccc2c(c1)C1C(Cl)C(Sc3ccccc3[N+](=O)[O-])CC1C(C(=O)O)N2 (stereo not given)	-56.0*	95.2*	17.2	2.4	86.2*	4.4	33.7*	37.5
O=C1NC(=S)NC(=O)C1=Cc1ccc(Br)s1	-3.4	46.2*	-12.9	/	15.4	-34.3	19.9	53.2*
C[C@]12CCC3C(CC[C@H]4C[C@H](O)CC[C@]34C)C1C[C@H](O)[C@@H]2O (stereo not given in full)	/	/	-3.9	/	/	-0.5	/	/
CN1CCc2nc(N)c(C#N)c(-c3ccccc3)c2C1	-1.7	69.1*	45.6*	-10.4	61.0*	1.2	12.3	20.2
Cc1ccc2c(c1Cl)NC(C(=O)O)C1CC(Sc3ccccc3[N+](=O)[O-])C(Cl)C21 (stereo not given)	-1.9	59.0*	-8.1	3.1	26.7	11.1	-22.4	-31.9
